Inconclusive results are not listed. Active and inactive are the calls of the source. Rule as the data show it, unless noted: active = inhibition above about 80%; inactive = the rest.
Assays:
[1] = inhibitors of Cryptococcus chitosan production, flow cytometry, Cibacron Brilliant Red staining (AID 1347148; call rule not given here;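 also: compound exposure lasted three days at 37 degrees C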); conditions: Cryptococcus neoformans chitosan, stronger effect = lower value; at 99.1 µM unless noted
[2] = protection against mutant huntingtin cytotoxicity, PC12 cells, LDH release (AID 1610); conditions: PC12 mutant huntingtin toxicity, final LDH at 4 uM, stronger effect = lower value
[3] = HDN33 neuroblastoma growth inhibition, cell-based, chromothripsis tumors, cisplatin or BGB combos (AID 1671450); conditions: HDN33 neuroblastoma cells, stronger effect = higher value;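 also: cells exposed to compound for four days; 0% = vehicle DMSO and 100% = cell killing by high DMSO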
[4] = LFS_MB_1R medulloblastoma cell growth inhibition, synergistic combos for chromothripsis tumors, cisplatin or BGB combos (AID 1671452); conditions: LFS_MB_1R medulloblastoma cells, stronger effect = higher value;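 also: cells exposed for 96 hours before readout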
[5] = HTB85 osteosarcoma cell growth inhibition, synergistic combos for chromothripsis tumors, BGB or cisplatin IC20 combos (AID 1671453); conditions: HTB85 osteosarcoma cells, drug combinations, stronger effect = higher value;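 also: cells exposed for 96 hours before readout; 0% = vehicle DMSO and 100% = high DMSO killing control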
[6] = CRL2098 osteosarcoma cell growth inhibition, synergistic combos for chromothripsis tumors, BGB or cisplatin IC20 combos (AID 1671454); conditions: CRL2098 osteosarcoma cells, drug combinations, stronger effect = higher value;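 also: cells exposed for 96 h before readout; 0% = vehicle DMSO and 100% = killing by high DMSO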
[7] = HD-MB03 medulloblastoma cell growth inhibition, synergistic combos for chromothripsis tumors, BGB or cisplatin IC20 combos (AID 1671455; in the data active = inhibition above about 83%;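 also: 0% = vehicle DMSO and 100% = high DMSO as cytotoxic control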); conditions: HD-MB03 medulloblastoma cells, stronger effect = higher value
[8] = UWB1.289 ovarian carcinoma cell growth inhibition, synergistic combos for chromothripsis tumors, BGB or cisplatin combos (AID 1671456); conditions: UWB1.289 ovarian carcinoma cells, stronger effect = higher value;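 also: cells exposed to compound for four days; 0% = vehicle DMSO and 100% = killing by high DMSO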
[9] = LFS_MB_2R medulloblastoma cell growth inhibition, synergistic combos for chromothripsis tumors, cisplatin combos (AID 1671457); conditions: LFS_MB_2R medulloblastoma cells, stronger effect = higher value;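 also: cells exposed to compound for four days before readout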
[10] = MDA-MB-436 breast carcinoma cell growth inhibition, synergistic combos for chromothripsis tumors, BGB or cisplatin combos (AID 1671458; call rule not given here;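 also: cells exposed for 96 hours; 0% = vehicle DMSO and 100% = killing by high DMSO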); conditions: MDA-MB-436 breast carcinoma growth inhibition, drug combinations, stronger effect = higher value
[11] = UWB1.289_BRCA1 ovarian cancer growth, cell-based, BGB or cisplatin combinations (AID 1671459); conditions: UWB1.289 BRCA1 ovarian carcinoma, drug combinations, stronger effect = higher value
[12] = human astrocyte viability loss, single and combined drugs, cytotoxicity control for chromothriptic childhood tumor combination screen, cell-based, BGB or cisplatin IC20 combos (AID 1671460); conditions: Human astrocytes, drug combinations, stronger effect = higher value;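 also: cells exposed to compounds for 96 hours before viability readout; 0% = vehicle and 100% = killing control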
[13] = growth inhibition of BT084 medulloblastoma cells, cell-based, ICGC_MB145, cisplatin and BGB IC40 combos (AID 1671461); conditions: drug combinations, stronger effect = higher value;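 also: cells exposed to drugs for 96 hours; 0% = vehicle DMSO and 100% = high DMSO full killing control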
[14] = growth inhibition of RCMB18 medulloblastoma cells, cell-based, cisplatin and BGB IC40 combos (AID 1671462); conditions: stronger effect = higher value;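 also: cells exposed to compound for four days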
[15] = growth inhibition of CRL1545 osteosarcoma cells, cell-based, cisplatin and BGB IC20 combos (AID 1671464); conditions: stronger effect = higher value;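 also: cells exposed to compound for 96 hours before readout; 0% = vehicle DMSO and 100% = high DMSO killing control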
[16] = measured here: with BGB IC20 combination, at 0.5 µM
[17] = measured here: with cisplatin IC20 combination, at 0.5 µM
[18] = measured here: combination with cisplatin, at 0.5 µM
[19] = measured here: combination with cisplatin, at 5 µM

## CC[C@]1(O)C[C@@H]2CN(CCc3c([nH]c4ccccc34)[C@@](C(=O)OC)(c3cc4c(cc3OC)N(C)[C@H]3[C@@](O)(C(=O)OC)[C@H](OC(C)=O)[C@]5(CC)C=CCN6CC[C@]43[C@@H]65)C2)C1
[1]
  fold fluorescence: 15.3 [at 55 µM] (inactive)

## O=C1N=C(O)CN1/N=C/c1ccc(-c2ccc([N+](=O)[O-])cc2)o1
[1]
  fold fluorescence: 4.66 [at 159.1 µM] (inactive)

## OCCN(CCO)c1nc(N2CCCCC2)c2nc(N(CCO)CCO)nc(N3CCCCC3)c2n1
[1]
  fold fluorescence: 2.89 (active)

## COc1cc2nc(N3CCN(C(=O)c4ccco4)CC3)nc(N)c2cc1OC
[1]
  fold fluorescence: 6.39 [at 130.4 µM] (inactive)

## CNC(=O)Oc1ccc2c(c1)[C@]1(C)CCN(C)[C@@H]1N2C
[2]
  normalised LDH release: 0.859

## COc1ccc2c(c1)c(CC(=O)O)c(C)n2C(=O)c1ccc(Cl)cc1
[1]
  fold fluorescence: 4.17 [at 139.7 µM] (inactive)

## CCn1cc(C(=O)O)c(=O)c2cc(F)c(N3CCNCC3)cc21
[3]; BGB combo, at 5 µM
  inhibition: -0.689%
[3]; at 0.5 µM
  inhibition: 12.2% (inactive)
[3]; cisplatin combo, at 5 µM
  inhibition: -11.9%
[3]; [16]
  inhibition: 32.5%
[3]; [17]
  inhibition: 3.81%
[3]; single agent, at 5 µM
  inhibition: -7.4%
[4]; at 0.5 µM
  inhibition: 16.4% (inactive)
[4]; measured here: combination with BGB IC40, at 0.05 µM
  inhibition: -0.695%
[4]; [18]
  inhibition: 26.1%
[4]; [19]
  inhibition: 22.9%
[5]; at 0.5 µM
  inhibition: -8.02% (inactive)
[5]; measured here: with BGB IC20, at 0.5 µM
  inhibition: -33.2%
[5]; measured here: with BGB IC20, at 5 µM
  inhibition: -19.1%
[5]; measured here: with cisplatin IC20, at 0.5 µM
  inhibition: 12.6%
[5]; measured here: with cisplatin IC20, at 5 µM
  inhibition: -7.29%
[5]; single agent, at 5 µM
  inhibition: 1.89%
[6]; at 0.5 µM
  inhibition: -43.9% (inactive)
[6]; measured here: combination with BGB at IC20, at 0.5 µM
  inhibition: -32.8%
[6]; measured here: combination with cisplatin at IC20, at 0.5 µM
  inhibition: -33.5%
[7]; at 0.5 µM
  inhibition: -1.96% (inactive)
[7]; measured here: combo with BGB at IC20, at 0.5 µM
  inhibition: -6.97%
[7]; measured here: combo with cisplatin at IC20, at 0.5 µM
  inhibition: 4.39%
[8]; at 0.5 µM
  inhibition: 3.04% (inactive)
[8]; measured here: inhibition with BGB combination, at 0.05 µM
  inhibition: -22.6%
[8]; measured here: inhibition with cisplatin combination, at 0.05 µM
  inhibition: -1.67%
[9]; at 0.5 µM
  inhibition: -18.9% (inactive)
[9]; [18]
  inhibition: -13.2%
[9]; [19]
  inhibition: -11.8%
[10]; at 0.5 µM
  inhibition: -18.4% (inactive)
[10]; measured here: BGB combination, at 0.5 µM
  inhibition: -12.8%
[10]; measured here: BGB combination, at 5 µM
  inhibition: -3.58%
[10]; measured here: cisplatin combination, at 0.5 µM
  inhibition: -41.9%
[10]; measured here: cisplatin combination, at 5 µM
  inhibition: -18.8%
[11]; BGB combination, concentration series, at 5 µM
  inhibition: -3.45%
[11]; at 0.5 µM
  inhibition: 2.01% (inactive)
[11]; cisplatin combination, concentration series, at 5 µM
  inhibition: 12.5%
[12]; at 0.5 µM
  inhibition: 5.02% (inactive)
[12]; measured here: combo with BGB IC20, at 0.5 µM
  inhibition: 10.6%
[12]; measured here: combo with cisplatin IC20, at 0.5 µM
  inhibition: -14.6%
[13]; at 0.5 µM
  inhibition: -27.2% (inactive)
[13]; cisplatin combination, at 0.5 µM
  inhibition: -24.4%
[13]; cisplatin combination, at 5 µM
  inhibition: -61.7%
[13]; measured here: BGB IC40 combination 0.05 uM, at 0.05 µM
  inhibition: -27.3%
[13]; single agent, at 5 µM
  inhibition: -32.3%
[14]; at 0.5 µM
  inhibition: -5.94% (inactive)
[14]; cisplatin combo, at 5 µM
  inhibition: -71.7%
[14]; measured here: BGB IC40 combination, at 0.05 µM
  inhibition: -15.2%
[14]; [18]
  inhibition: 20.7%
[14]; single agent, at 5 µM
  inhibition: -42.9%
[15]; at 0.5 µM
  inhibition: -19.2% (inactive)
[15]; [16]
  inhibition: -33.4%
[15]; [17]
  inhibition: -12.1%
[15]; single agent, at 0.05 µM
  inhibition: 20.3%
[15]; single agent, at 5 µM
  inhibition: 24%

## Nc1c2c(nc3ccccc13)CCCC2
[2]
  normalised LDH release: 0.878

## CN1CCN(CCCN2c3ccccc3Sc3ccc(C(F)(F)F)cc32)CC1
[1]
  fold fluorescence: 10.1 [at 122.7 µM] (inactive)

## O=C(c1ccccc1)c1ccc2n1CCC2C(=O)O (centres undefined)
[2]
  normalised LDH release: 0.828

## NC(N)=NC(=O)c1nc(Cl)c(N)nc1N
[1]
  fold fluorescence: 7.16 [at 217.7 µM] (inactive)
